Results filed as inconclusive are left out. The source holds several records for some structures; these can differ, active in one and inactive in another. Calls of active or inactive are those of the source. Rule for the calls, unless noted: active = hit-call score of the fitted dose curve at least 0.9, where 1 is the maximum; inactive = score below 0.9.
Experiments:
[1] = target: Glucocorticoid receptor (Homo sapiens) (UniProt P04150); assay: ATG_GR_TRANS: Attagene TRANS-FACTORIAL HepG2 Assay for human Glucocorticoid Receptor (GR) (AID 2282978; active = hit-call score of the fitted dose curve at least 0.9, where 1 is the maximum;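 note: activators score as hits since higher reporter transcript over DMSO is fitted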); details: HepG2 Attagene TRANS GR reporter, mRNA transcription
How it was run: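 Reporter transcript levels, detected by fluorescence after RT-PCR and capillary electrophoresis, served as the endpoint. HepG2 cells bearing transfected GAL4-UAS reporters responsive to NR-GAL4 chimeras were incubated with compound 24 h; DMSO defined baseline.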

[2] = target: Oxysterols receptor LXR-beta (Homo sapiens) (UniProt P55055); assay: ATG_LXRb_TRANS: Attagene TRANS-FACTORIAL HepG2 Assay for human Liver X Receptor beta (LXRb) (AID 2282981; active = hit-call score of the fitted dose curve at least 0.9, where 1 is the maximum); details: HepG2 Attagene TRANS GAL4-LXRb reporter, mRNA
How it was run: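 Measures induction of a Gal4-driven reporter transcript in HepG2 cells expressing an exogenous LXRb-Gal4 fusion. Cells are exposed to compound for 24 h before RNA isolation and RT-PCR with capillary electrophoresis detection.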

[3] = target: Nuclear receptor subfamily 4 group A member 2 (Homo sapiens) (UniProt P43354); assay: ATG_NURR1_TRANS: Attagene TRANS-FACTORIAL HepG2 Assay for human Nuclear Receptor Related Protein 1 (NURR1) (AID 2282985; active = hit-call score of the fitted dose curve at least 0.9, where 1 is the maximum); details: HepG2 Attagene TRANS reporter, mRNA readout
How it was run: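 Chimeric NR-Gal4 fusion activity measured in HepG2 after 24 h treatment. Reporter transcripts detected by RT-PCR and capillary electrophoresis fluorescence; positive-direction curve fitting against DMSO.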

[4] = target: Nuclear respiratory factor 1 (Homo sapiens) (UniProt Q16656); assay: ATG_NRF1_CIS: Attagene CIS-FACTORIAL HepG2 Assay for human Nuclear Respiratory Factor 1 (NRF1) Orphan Gene (AID 2282987); details: HepG2 NRF1 cis-element reporter, Attagene multiplex; actives raise or lower the signal
How it was run: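 Cells (HepG2, transient MRTU transfection) are exposed to compound for 24 h, then RNA isolated and reporter mRNA amplified and fluorescently labelled. Fragments are separated by capillary electrophoresis; signal change is fitted bidirectionally relative to DMSO.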

[5] = ATG_NFI_CIS: Attagene CIS-FACTORIAL HepG2 Assay for human Nuclear Factor I (NFI) (AID 2282989); details: HepG2 cis-regulatory reporter, NFI response element transcription; actives raise or lower the signal
How it was run: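 Cells: human liver HepG2, transiently transfected with promoter-regulated reporter transcription units. Exposure 24 h. Detection: fluorescent RT-PCR products separated by capillary electrophoresis, normalised to DMSO negative control.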

[6] = target: Myc proto-oncogene protein (Homo sapiens) (UniProt P01106); assay: ATG_Myc_CIS: Attagene CIS-FACTORIAL HepG2 Assay for human Myelocytomatosis (Myc) Proto-Oncogene Transcription Factor (AID 2282990); details: HepG2, Attagene cis-reporter transcription factor activity; actives raise or lower the signal
How it was run: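 HepG2 cells transiently transfected with multiple cis-promoter-driven reporter transcription units, so endogenous TF activity is read. After 24 h compound exposure, reporter mRNA was quantified by RT-PCR, 6-FAM labelling, HpaI digestion and capillary electrophoresis; bidirectional fit versus DMSO.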

[7] = ATG_NF_kB_CIS: Attagene CIS-FACTORIAL HepG2 Assay for human Nuclear Factor Kappa B (NF-kB) (AID 2282991); details: HepG2 Attagene cis-factorial NF-kB reporter mRNA; actives raise or lower the signal
How it was run: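 Measures mRNA induction of an NF-kB-responsive cis-element reporter in HepG2 cells transfected with multiple reporter units, sampled 24 h post-dosing; quantified by fluorescence after RT-PCR and capillary electrophoresis, fitted for activation or inhibition against DMSO.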

[8] = ATG_NRF2_ARE_CIS: Attagene CIS-FACTORIAL HepG2 Assay for human Nuclear Factor Erythroid 2 Related Factor 2 (NFR2) response to Antioxidant Response Elements (ARE) (AID 2282992); details: HepG2 Attagene ARE/NRF2 reporter, transcription factor activity; actives raise or lower the signal;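 for AC50: reporter mRNA level measured by RT-PCR and capillary electrophoresis fluorescence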
How it was run: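 Readout: reporter mRNA quantified by RT-PCR plus FAM-labelled primer extension, HpaI digestion and capillary electrophoresis, 24 h after dosing transfected HepG2 cells. Gain or loss of signal is fitted bidirectionally against DMSO baseline.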

[9] = target: Cellular tumor antigen p53 (Homo sapiens) (UniProt P04637); assay: ATG_p53_CIS: Attagene CIS-FACTORIAL HepG2 Assay for human p53 Transcription Factor (AID 2282994); details: HepG2 p53 cis-element reporter, Attagene mRNA; actives raise or lower the signal
How it was run: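 Read-out: reporter mRNA by RT-PCR plus capillary electrophoresis with fluorescence detection. Human HepG2 liver cells carried transfected multi-reporter cis-element constructs, dosed 24 h. Gain or loss of signal fitted bidirectionally against DMSO control.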

[10] = BSK_3C_TissueFactor: BioMAP Diversity Plus: 3C Assay for Tissue Factor Biomarker Activity (AID 2282997); details: BioMAP 3C HUVEC, tissue factor biomarker readout; actives raise or lower the signal
How it was run: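 Cells used were primary human umbilical vein endothelial cells. They were dosed with chemical, and after 24 h Tissue Factor was quantified by ELISA. Curves were fitted bidirectionally with DMSO as baseline.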

[11] = BSK_3C_uPAR: BioMAP Diversity Plus: 3C Assay for Urokinase-type plasminogen activator receptor (uPAR) Biomarker Activity (AID 2282998); details: BioMAP 3C HUVEC, uPAR biomarker ELISA; actives raise or lower the signal
How it was run: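 A multiplexed primary-cell system built on human umbilical vein endothelium was used, with chemical present for 24 h before reading. Cell-surface uPAR was detected by ELISA; signal change in either direction counted against DMSO.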

[12] = BSK_3C_VCAM1: BioMAP Diversity Plus: 3C Assay for Vascular cell adhesion molecule 1 (VCAM1) Biomarker Activity (AID 2282999); details: BioMAP 3C HUVEC, VCAM1 ELISA, cytokine-stimulated; actives raise or lower the signal
How it was run: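 Vascular primary endothelium (human umbilical vein) was exposed to chemicals and assayed 24 h later. VCAM-1 levels came from ELISA, with DMSO serving as baseline for bidirectional fitting.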

[13] = BSK_4H_Eotaxin3: BioMAP Diversity Plus: 4H Assay for Eotaxin 3 Biomarker Activity (AID 2283000); details: primary human endothelial cells (HUVEC); actives raise or lower the signal
How it was run: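 Endothelial primary cells (human umbilical vein) exposed to compound for 24 h. ELISA detection of Eotaxin-3.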

[14] = target: Bile acid receptor (Homo sapiens) (UniProt Q96RI1); assay: ATG_FXR_TRANS: Attagene TRANS-FACTORIAL HepG2 Assay for Farnesoid X Receptor (FXR) (AID 2282979; active = hit-call score of the fitted dose curve at least 0.9, where 1 is the maximum;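 note: hits raise reporter mRNA above DMSO so AC50 marks FXR activation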); details: HepG2 Attagene TRANS FXR-GAL4 reporter transcription
How it was run: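 Chimeric FXR-GAL4 activity in transiently transfected human HepG2 liver cells is scored as induction of reporter mRNA after 24 h of dosing. Detection uses RT-PCR with fluorescent labelling and capillary electrophoresis, with DMSO serving as baseline.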

[15] = target: Oxysterols receptor LXR-alpha (Homo sapiens) (UniProt Q13133); assay: ATG_LXRa_TRANS: Attagene TRANS-FACTORIAL HepG2 Assay for human Liver X Receptor alpha (LXRa) (AID 2282980; active = hit-call score of the fitted dose curve at least 0.9, where 1 is the maximum); details: HepG2 Attagene TRANS reporter, LXRa transactivation
How it was run: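 Transient HepG2 transfectants, 24 h dosing, RT-PCR/CE mRNA reporter quantitation; gain-of-signal vs DMSO.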

[16] = target: Hepatocyte nuclear factor 4-alpha (Homo sapiens) (UniProt P41235); assay: ATG_HNF4a_TRANS: Attagene TRANS-FACTORIAL HepG2 Assay for human Hepatocyte Nuclear Factor 4 alpha (HNF4a) (AID 2282982; active = hit-call score of the fitted dose curve at least 0.9, where 1 is the maximum); details: HepG2 HNF4a transactivation reporter, mRNA readout
How it was run: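 In this trans-factorial format, a chimeric HNF4a-GAL4 fusion drives a GAL4-UAS reporter in transfected HepG2 liver cells. After 24 h treatment, reporter mRNA induction is measured by RT-PCR with capillary electrophoresis, relative to DMSO.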

[17] = ATG_M_06_TRANS: Attagene TRANS-FACTORIAL HepG2 Assay for M06 Transcription Factor (Internal Marker) (AID 2282983; active = hit-call score of the fitted dose curve at least 0.9, where 1 is the maximum); details: HepG2 Attagene TRANS M06 internal marker reporter
How it was run: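 Human liver HepG2 cells bearing transiently transfected chimeric NR-GAL4 reporter units were treated with chemicals for 24 h. Total RNA was reverse-transcribed, reporter sequences amplified and labelled, then quantified by capillary electrophoresis. Activity was fitted upward relative to DMSO.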

[18] = ATG_M_32_TRANS: Attagene TRANS-FACTORIAL HepG2 Assay for M32 Transcription Factor (Internal Marker) (AID 2282984; active = hit-call score of the fitted dose curve at least 0.9, where 1 is the maximum;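 note: transcript level of a background control reporter unit measured by RT-PCR and capillary electrophoresis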); details: HepG2 Attagene TRANS M32 internal marker reporter
How it was run: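 After 24 h dosing of transfected HepG2 cells, total RNA was reverse-transcribed, reporter sequences PCR-amplified, 6-FAM labelled by primer extension and HpaI-digested before capillary electrophoresis. Signal increase over DMSO was fitted.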

[19] = target: Transcriptional activator Myb (Homo sapiens) (UniProt P10242); assay: ATG_Myb_CIS: Attagene CIS-FACTORIAL HepG2 Assay for human Myeloblastosis (Myb) Proto-Oncogene Transcription Factor (AID 2282986); details: HepG2 Attagene CIS-FACTORIAL Myb reporter transcription; actives raise or lower the signal
How it was run: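 Transiently transfected HepG2 cells, treated 24 h. Reporter mRNA quantified by RT-PCR/capillary electrophoresis; bidirectional fit relative to DMSO.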

[20] = ATG_Oct_MLP_CIS: Attagene CIS-FACTORIAL HepG2 Assay for human Octamer-Binding Transcription Factor (Oct) (AID 2282993); details: HepG2 Attagene cis-factorial Oct reporter, mRNA; actives raise or lower the signal
How it was run: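 HepG2, transient MRTU transfection, cis promoter elements; 24 h dosing; RT-PCR/CE fluorescence read-out of reporter mRNA; fit both directions vs DMSO.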

Measured: AC50

Transcriptional activator Myb (Homo sapiens), sequence (P10242 whole entry, looked up): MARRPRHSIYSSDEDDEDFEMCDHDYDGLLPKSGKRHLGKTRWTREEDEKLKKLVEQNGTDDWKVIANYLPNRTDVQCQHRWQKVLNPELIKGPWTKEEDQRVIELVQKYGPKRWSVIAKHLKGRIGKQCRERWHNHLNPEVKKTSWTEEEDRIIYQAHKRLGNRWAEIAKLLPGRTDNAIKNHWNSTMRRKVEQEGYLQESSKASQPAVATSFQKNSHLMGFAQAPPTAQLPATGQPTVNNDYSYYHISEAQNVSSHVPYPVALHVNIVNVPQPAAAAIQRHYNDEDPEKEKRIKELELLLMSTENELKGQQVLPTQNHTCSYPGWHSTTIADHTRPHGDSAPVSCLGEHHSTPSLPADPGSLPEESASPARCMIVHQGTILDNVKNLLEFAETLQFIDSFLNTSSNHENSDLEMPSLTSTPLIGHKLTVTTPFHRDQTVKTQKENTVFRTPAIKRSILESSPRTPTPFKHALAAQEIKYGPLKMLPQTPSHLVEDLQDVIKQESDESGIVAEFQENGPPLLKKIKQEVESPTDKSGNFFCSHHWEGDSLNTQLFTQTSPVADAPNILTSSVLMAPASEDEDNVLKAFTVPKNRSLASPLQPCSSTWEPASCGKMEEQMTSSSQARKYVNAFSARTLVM
Nuclear respiratory factor 1 (Homo sapiens), sequence (Q16656 whole entry, looked up, the tested form may be a part): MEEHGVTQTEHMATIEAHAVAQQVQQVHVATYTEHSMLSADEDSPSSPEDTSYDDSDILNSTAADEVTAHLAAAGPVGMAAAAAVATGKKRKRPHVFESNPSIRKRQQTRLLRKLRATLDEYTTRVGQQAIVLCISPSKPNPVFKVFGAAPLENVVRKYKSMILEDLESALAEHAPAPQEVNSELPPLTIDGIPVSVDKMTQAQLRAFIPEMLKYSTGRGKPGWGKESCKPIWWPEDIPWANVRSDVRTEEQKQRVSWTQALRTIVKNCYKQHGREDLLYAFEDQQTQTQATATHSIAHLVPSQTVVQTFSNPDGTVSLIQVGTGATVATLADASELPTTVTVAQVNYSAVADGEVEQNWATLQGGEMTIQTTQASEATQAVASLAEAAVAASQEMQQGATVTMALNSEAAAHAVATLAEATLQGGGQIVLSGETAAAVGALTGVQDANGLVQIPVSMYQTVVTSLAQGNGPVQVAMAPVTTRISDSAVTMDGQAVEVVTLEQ
Oxysterols receptor LXR-beta (Homo sapiens), sequence (P55055 whole entry, looked up, the tested form may be a part): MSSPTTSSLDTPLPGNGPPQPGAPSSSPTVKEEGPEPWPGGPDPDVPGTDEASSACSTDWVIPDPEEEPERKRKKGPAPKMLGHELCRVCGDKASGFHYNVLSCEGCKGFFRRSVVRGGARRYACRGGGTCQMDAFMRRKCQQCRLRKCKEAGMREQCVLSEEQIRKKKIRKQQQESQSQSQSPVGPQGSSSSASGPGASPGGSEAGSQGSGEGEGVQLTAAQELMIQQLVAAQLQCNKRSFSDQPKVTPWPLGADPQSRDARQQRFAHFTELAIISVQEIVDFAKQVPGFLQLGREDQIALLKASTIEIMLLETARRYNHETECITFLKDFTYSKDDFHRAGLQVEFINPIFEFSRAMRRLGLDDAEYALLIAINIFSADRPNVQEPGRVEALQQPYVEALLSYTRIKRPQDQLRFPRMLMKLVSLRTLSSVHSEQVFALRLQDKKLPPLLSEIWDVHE
Nuclear receptor subfamily 4 group A member 2 (Homo sapiens), sequence (P43354 whole entry, looked up, the tested form may be a part): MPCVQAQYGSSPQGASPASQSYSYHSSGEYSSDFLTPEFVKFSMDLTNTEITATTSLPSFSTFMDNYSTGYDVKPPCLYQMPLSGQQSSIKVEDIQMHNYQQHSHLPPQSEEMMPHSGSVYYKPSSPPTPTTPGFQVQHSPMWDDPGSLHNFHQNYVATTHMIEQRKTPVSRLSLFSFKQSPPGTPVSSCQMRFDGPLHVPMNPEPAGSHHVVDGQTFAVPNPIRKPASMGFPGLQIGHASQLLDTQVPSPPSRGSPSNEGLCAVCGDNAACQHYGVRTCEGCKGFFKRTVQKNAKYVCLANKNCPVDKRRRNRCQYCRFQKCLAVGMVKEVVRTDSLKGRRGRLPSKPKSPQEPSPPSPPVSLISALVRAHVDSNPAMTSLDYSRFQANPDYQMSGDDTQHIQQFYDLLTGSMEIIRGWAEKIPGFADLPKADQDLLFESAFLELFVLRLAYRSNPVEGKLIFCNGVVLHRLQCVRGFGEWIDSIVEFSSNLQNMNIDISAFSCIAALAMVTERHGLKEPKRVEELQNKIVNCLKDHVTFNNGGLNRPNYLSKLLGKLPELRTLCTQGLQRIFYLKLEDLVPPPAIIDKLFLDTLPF
Cellular tumor antigen p53 (Homo sapiens), sequence (P04637 whole entry, looked up): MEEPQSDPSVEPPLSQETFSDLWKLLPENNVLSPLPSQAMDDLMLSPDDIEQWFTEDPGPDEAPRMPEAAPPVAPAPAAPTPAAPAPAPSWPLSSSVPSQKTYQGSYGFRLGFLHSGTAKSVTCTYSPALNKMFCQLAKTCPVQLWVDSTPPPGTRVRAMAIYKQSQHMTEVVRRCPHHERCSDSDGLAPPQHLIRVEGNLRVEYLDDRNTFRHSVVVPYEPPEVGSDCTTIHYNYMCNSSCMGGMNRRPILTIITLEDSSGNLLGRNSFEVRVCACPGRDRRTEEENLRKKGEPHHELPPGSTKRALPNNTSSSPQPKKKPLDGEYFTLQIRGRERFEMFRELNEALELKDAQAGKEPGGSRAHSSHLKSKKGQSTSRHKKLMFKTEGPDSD
Oxysterols receptor LXR-alpha (Homo sapiens), sequence (Q13133 whole entry, looked up): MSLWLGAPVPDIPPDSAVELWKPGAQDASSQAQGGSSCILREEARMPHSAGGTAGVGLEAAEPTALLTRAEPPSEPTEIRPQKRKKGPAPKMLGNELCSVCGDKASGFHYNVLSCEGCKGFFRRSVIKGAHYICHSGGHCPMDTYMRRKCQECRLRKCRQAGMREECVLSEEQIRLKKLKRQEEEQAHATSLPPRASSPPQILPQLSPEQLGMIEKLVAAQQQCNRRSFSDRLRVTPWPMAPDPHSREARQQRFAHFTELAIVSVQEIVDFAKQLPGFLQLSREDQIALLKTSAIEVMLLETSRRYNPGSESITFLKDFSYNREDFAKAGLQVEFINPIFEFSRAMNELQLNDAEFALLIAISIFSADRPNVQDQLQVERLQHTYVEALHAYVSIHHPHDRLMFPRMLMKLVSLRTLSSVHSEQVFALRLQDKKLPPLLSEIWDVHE
Hepatocyte nuclear factor 4-alpha (Homo sapiens), sequence (P41235 whole entry, looked up, the tested form may be a part): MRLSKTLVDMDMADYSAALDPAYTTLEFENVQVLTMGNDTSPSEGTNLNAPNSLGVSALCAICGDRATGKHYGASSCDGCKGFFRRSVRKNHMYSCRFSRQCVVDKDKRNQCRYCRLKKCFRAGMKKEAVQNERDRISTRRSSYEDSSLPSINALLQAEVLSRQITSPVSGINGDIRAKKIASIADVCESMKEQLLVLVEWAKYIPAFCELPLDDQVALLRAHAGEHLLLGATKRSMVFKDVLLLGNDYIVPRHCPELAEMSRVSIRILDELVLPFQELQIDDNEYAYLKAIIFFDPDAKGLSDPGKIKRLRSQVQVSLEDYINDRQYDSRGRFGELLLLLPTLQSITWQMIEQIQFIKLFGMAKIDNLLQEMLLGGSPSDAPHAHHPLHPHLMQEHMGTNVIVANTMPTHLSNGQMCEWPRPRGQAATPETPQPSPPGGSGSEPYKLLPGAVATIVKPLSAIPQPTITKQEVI
Myc proto-oncogene protein (Homo sapiens), sequence (P01106 whole entry, looked up): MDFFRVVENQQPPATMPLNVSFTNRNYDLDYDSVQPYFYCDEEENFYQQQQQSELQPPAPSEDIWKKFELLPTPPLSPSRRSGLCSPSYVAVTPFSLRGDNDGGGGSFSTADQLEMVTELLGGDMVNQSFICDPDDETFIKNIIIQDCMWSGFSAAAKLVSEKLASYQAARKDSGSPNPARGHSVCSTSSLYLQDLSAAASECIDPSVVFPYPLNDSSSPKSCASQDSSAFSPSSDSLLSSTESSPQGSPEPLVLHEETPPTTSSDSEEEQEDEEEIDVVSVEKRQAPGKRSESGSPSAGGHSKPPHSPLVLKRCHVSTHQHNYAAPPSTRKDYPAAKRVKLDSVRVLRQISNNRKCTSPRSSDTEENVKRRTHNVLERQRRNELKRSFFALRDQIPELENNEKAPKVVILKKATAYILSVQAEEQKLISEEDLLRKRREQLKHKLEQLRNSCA
Glucocorticoid receptor (Homo sapiens), sequence (P04150 whole entry, looked up, the tested form may be a part): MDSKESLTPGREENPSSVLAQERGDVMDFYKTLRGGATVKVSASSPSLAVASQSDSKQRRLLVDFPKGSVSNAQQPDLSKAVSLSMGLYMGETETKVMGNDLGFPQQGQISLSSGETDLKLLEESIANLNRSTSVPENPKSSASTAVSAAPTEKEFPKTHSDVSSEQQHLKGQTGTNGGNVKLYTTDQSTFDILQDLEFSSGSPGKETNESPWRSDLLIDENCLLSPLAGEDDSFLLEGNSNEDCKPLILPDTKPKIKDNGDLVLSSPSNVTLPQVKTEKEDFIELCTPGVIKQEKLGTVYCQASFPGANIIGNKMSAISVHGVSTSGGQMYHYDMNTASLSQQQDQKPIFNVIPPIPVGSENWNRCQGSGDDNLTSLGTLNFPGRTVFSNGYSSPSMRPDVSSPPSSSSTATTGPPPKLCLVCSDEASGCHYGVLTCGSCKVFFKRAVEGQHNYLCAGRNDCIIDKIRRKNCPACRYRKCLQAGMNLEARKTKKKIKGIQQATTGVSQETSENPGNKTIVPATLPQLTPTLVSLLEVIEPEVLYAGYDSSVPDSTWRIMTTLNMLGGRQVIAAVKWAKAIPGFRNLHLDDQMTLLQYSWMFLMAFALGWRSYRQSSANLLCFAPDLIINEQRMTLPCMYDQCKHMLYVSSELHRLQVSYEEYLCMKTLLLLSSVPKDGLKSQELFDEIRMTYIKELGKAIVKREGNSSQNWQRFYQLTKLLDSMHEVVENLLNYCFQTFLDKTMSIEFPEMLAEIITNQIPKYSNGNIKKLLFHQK

Cc1cc(F)ccc1-c1cc(N2CC[C@@H](O)[C@H]2CO)ncc1N(C)C(=O)C(C)(C)c1cc(C(F)(F)F)cc(C(F)(F)F)c1
inactive: [1] | [2] | [3] | [4] | [5] | [6] | [7] | [8] | [9]
active: [10] 12.4 µM | [11] 9.24 µM | [12] 11.8 µM | [13] 12.5 µM

O=C(Nc1ccc(Cl)cc1)Nc1ccc(Cl)c(Cl)c1
active: [8] 6.66 µM | [20] 5.12 µM | [11] 1.89 µM | [12] 3.5 µM | [13] 2.4 µM
inactive: [1] | [14] | [15] | [2] | [16] | [17] | [18] | [3] | [19] | [4] | [6] | [7] | [9] | [10]

CN(C)C(=O)C1(N2CCCCC2)CCN(CC[C@@]2(c3ccc(Cl)c(Cl)c3)CN(C(=O)c3ccccc3)CCO2)CC1
inactive: [1] | [15] | [17] | [3] | [19] | [4] | [6] | [9]
active: [7] 0.62 µM | [8] 0.458 µM | [10] 33.1 µM | [11] 7.23 µM | [12] 29.5 µM | [13] 27.9 µM

CCCCCCCC[Si](OCC)(OCC)OCC
inactive: [1] | [15] | [2] | [17] | [18] | [3] | [19] | [4] | [6] | [7] | [20] | [9] | [10] | [11]
active: [4] 147 µM | [9] 78.4 µM | [12] 18.9 µM | [13] 30.9 µM

c1ccc(C[n+]2cccc3ccccc32)cc1
inactive: [1] | [14] | [15] | [2] | [16] | [17] | [18] | [19] | [4] | [5] | [6] | [7] | [9] | [10] | [11] | [12] | [13]
active: [8] 67.9 µM

c1ccc2n[nH]nc2c1
inactive: [1] | [15] | [17] | [3] | [19] | [4] | [5] | [6] | [7] | [8] | [9] | [10] | [11] | [12] | [13]

CCCCCCCCN(C)CCCCCCCC
inactive: [1] | [16] | [17] | [18] | [3] | [19] | [4] | [5] | [6] | [7] | [8] | [9] | [10] | [11] | [12] | [13]
